# From PubChem BioAssay
# Activity calls are given as the source filed them.
# Columns and labels:
# [1] = small molecules captured by biotinylated probe aFSTL3 – biochemical, small-molecule microarray, fluorescence 635/667, stem cell growth factor project, primary screen (AID 1064); conditions: higher = more signal;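 also: measures binding of the biotinylated anti-FSTL3 antibody to printed compounds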
# [2] = binders from COS7 lysate, DM2A8 probe, primary screen, torsin A project, cell lysate, small-molecule microarray, fluorescence 635/667 (AID 1065); conditions: higher = more signal, COS7 lysate expressing mutant human TOR1A
# [3] = small molecules captured by biotinylated probe aFGF2 – biochemical, small-molecule microarray, fluorescence 635/667, stem cell growth factor project, primary screen (AID 1067); conditions: higher = more signal;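 also: measures binding of biotinylated aFGF2 protein to printed compounds on slides; z-score merges feature fluorescence and signal-to-noise across triplicate slides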
# [4] = small molecules captured by biotinylated probe aFGF10 – biochemical, small-molecule microarray, fluorescence 635/667, stem cell growth factor project, primary screen (AID 1071); conditions: higher = more signal;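 also: score merges 667 nm spot intensity and signal to noise from triplicate slides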
# [5] = target: Neurogenic locus notch homolog protein 2 (Homo sapiens) (UniProt Q04721); assay: small molecules binding Notch2 protein – biochemical, small-molecule microarray, 635 nm fluorescence, stem cell growth factors, primary screen (AID 1073); conditions: higher = more signal
# Neurogenic locus notch homolog protein 2 (Homo sapiens), sequence (Q04721 whole entry, looked up, canonical isoform): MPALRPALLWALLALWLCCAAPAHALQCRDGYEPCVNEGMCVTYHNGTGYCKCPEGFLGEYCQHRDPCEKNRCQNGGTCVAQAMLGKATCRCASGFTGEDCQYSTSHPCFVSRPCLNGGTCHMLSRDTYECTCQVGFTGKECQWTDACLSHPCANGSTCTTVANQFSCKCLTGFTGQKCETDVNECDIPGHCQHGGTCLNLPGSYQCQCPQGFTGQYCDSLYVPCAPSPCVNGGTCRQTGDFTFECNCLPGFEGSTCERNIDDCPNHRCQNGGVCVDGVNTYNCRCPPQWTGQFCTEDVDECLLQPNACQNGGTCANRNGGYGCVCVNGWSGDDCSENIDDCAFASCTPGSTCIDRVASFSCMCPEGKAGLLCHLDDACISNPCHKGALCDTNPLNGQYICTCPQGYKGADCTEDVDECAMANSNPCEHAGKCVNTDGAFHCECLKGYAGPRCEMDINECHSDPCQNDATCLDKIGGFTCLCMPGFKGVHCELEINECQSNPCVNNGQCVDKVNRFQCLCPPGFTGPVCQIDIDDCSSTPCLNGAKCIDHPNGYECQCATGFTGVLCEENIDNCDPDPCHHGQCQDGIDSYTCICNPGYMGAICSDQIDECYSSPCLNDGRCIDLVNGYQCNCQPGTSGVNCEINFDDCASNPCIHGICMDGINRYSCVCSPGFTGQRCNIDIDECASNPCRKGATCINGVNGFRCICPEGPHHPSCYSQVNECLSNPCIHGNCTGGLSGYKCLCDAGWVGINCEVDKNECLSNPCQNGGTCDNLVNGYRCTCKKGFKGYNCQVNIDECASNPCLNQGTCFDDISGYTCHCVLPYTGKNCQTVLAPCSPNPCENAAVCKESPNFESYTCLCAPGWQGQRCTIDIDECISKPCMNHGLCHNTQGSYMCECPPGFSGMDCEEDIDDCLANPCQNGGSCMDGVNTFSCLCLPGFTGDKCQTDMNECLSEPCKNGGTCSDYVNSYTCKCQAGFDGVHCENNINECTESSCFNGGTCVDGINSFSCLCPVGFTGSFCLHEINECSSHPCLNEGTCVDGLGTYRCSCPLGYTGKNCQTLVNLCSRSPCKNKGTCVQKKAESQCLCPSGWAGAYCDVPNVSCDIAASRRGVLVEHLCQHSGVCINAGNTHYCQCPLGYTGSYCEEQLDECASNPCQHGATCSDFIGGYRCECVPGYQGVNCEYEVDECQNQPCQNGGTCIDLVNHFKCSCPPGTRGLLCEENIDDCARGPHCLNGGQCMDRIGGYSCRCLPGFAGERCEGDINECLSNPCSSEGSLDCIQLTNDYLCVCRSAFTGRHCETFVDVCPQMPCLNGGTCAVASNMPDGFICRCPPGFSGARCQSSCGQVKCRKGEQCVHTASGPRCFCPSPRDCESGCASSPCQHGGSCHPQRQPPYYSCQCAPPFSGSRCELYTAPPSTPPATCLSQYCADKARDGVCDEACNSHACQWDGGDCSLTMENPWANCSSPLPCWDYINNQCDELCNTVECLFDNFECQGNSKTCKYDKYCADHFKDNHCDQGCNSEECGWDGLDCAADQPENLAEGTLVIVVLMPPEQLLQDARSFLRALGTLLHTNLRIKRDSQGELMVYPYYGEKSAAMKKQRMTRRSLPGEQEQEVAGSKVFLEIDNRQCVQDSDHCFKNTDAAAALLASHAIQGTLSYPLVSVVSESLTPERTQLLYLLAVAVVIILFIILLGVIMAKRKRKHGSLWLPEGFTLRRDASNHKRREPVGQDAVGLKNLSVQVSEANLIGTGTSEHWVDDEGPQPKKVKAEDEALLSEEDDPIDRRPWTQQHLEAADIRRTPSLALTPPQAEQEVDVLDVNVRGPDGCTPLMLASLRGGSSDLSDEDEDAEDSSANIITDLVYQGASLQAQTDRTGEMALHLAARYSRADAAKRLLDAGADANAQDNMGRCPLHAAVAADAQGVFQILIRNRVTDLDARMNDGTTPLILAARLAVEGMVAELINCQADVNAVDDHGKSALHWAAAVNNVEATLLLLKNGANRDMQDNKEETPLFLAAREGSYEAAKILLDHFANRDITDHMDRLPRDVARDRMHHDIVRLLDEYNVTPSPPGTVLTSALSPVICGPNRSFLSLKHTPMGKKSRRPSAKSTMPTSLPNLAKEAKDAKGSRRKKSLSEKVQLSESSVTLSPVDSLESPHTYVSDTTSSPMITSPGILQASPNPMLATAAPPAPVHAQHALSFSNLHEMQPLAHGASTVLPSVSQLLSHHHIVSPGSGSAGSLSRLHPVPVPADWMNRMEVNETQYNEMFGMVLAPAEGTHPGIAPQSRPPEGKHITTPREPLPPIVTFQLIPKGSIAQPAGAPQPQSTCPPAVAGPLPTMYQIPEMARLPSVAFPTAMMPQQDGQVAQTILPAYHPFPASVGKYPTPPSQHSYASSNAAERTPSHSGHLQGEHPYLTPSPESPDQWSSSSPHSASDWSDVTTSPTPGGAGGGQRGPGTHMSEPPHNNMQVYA
# [6] = target: Pro-neuregulin-1, membrane-bound isoform (Homo sapiens) (UniProt Q02297); assay: small molecules binding neuregulin-1 protein – biochemical, small-molecule microarray, fluorescence 635/667, psychiatric disease protein project, primary screen (AID 1075); conditions: NRG1 binding, 635 nm fluorescence, higher = more signal;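 also: score combines 667 nm spot fluorescence with signal to noise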
# Pro-neuregulin-1, membrane-bound isoform (Homo sapiens), sequence (Q02297 whole entry, looked up, the tested form may be a part, canonical isoform): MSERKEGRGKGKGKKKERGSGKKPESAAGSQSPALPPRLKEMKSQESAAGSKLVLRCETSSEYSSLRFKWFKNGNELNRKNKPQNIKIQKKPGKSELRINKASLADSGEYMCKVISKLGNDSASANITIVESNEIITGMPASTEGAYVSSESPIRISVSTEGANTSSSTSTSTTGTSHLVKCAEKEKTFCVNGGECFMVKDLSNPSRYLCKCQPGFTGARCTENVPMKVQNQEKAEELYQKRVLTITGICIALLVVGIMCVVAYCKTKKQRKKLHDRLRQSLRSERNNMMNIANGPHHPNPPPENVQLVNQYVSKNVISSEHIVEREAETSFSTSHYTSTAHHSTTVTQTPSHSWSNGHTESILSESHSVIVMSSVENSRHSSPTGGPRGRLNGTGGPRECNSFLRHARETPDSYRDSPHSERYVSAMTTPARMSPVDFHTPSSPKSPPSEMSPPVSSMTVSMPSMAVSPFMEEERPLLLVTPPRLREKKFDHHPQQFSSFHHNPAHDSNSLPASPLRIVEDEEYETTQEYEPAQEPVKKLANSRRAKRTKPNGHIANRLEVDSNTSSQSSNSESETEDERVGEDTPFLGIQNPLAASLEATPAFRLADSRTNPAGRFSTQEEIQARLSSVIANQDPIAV
# [7] = tested on: Neuregulin-1 EGF-like domain; assay: small molecules binding NRG1 EGF domain – biochemical, small-molecule microarray, 635 nm fluorescence, primary screen (AID 1081); conditions: higher = more signal;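 also: binding of the protein to compounds printed on small-molecule microarray slides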
# [8] = FRG1 expression reporter modulators in myotubes – cell-based, C2C12 myotubes, firefly/Renilla luciferase, luminescence, FRG1 inhibition for FSHD, primary screen (AID 1084); conditions: FRG1 promoter luciferase, higher = more signal, called active from +8 up or from −8 down
# [9] = small molecules captured by biotinylated probe aFST – biochemical, small-molecule microarray, fluorescence 635/667, stem cell growth factor project, primary screen (AID 1086); conditions: higher = more signal;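 also: score merges 667 nm fluorescence with signal-to-noise of each printed compound spot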
# [10] = binders of probe aHhip on microarray, primary screen, stem cell growth factor project, biochemical, small-molecule microarray, fluorescence 635/667 (AID 1087); conditions: higher = more signal;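 also: score merges spot fluorescence at 667nm with spot signal to noise ratio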
# [11] = tested on: PRMT1 (protein arginine N-methyltransferase 1); assay: small molecules binding arginine methyltransferase PRMT1 – biochemical, small-molecule microarray, 635 nm fluorescence, primary screen (AID 1088); conditions: higher = more signal;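 also: binding of Prmt1 protein to compounds spotted on small-molecule microarray slides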
# [12] = growth effects on S. cerevisiae YJM789 – YJM789 clinical isolate, OD600, 24 h, basal, primary screen (AID 1089); conditions: higher = more signal, called active from +8 up or from −8 down;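 also: growth of clinical yeast isolate S. cerevisiae YJM 789 seeded 1000 cells per well; test concentration not given here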
# [13] = S. pombe growth modifiers, basal conditions – strain 972, OD600, 24 h, no modulator, primary screen (AID 1090);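 also: basal condition with compound alone and no growth modifier present; test concentration not given here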; conditions: S. pombe 972 growth, higher = more signal, called active from +8 up or from −8 down
# [14] = budding yeast growth modifiers under rapamycin – strain BY4716, OD600, 96 h, primary screen (AID 1091); also: test concentration not given here; conditions: S. cerevisiae BY4716 + rapamycin, higher = more signal, called active from +8 up or from −8 down
# [15] = target: Torsin-1A-interacting protein 2 (Homo sapiens) (UniProt Q8NFQ8); assay: small molecules binding lysate-expressed LULL1 – cell lysate, human LULL1 lysate, 635/667 nm fluorescence, primary screen (AID 1092); conditions: small-molecule microarray, hLULL1 lysate binding, 635 nm fluorescence; higher = more signal;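 also: probe is lysate of COS7 cells overexpressing human LULL1; score merges per-feature 667 nm fluorescence with signal-to-noise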
# Torsin-1A-interacting protein 2 (Homo sapiens), sequence (Q8NFQ8 whole entry, looked up): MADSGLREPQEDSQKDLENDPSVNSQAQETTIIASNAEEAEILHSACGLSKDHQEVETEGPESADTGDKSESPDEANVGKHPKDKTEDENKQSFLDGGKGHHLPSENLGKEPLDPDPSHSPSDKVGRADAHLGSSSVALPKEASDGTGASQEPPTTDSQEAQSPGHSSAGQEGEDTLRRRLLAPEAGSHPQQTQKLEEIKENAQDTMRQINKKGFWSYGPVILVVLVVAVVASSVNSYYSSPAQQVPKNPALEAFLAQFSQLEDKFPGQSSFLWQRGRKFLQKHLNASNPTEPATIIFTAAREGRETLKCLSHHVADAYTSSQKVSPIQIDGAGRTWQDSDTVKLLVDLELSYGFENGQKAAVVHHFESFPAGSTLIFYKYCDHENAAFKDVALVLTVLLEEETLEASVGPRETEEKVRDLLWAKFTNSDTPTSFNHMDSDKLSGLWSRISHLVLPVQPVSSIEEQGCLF
# [16] = optical density change of DRC41 E. coli – strain DRC41, OD650, 24 h, E. coli filamentation project, primary screen (AID 1093);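 also: MC1000 strain lacking acrAB efflux and sulA so SOS filamentation is blocked; test concentration not given here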; conditions: E. coli DRC41 growth, higher = more signal, called active from +8 up or from −8 down
# [17] = probe aLefty2 binding to arrayed compounds – biochemical, biotinylated probe, 635/667 nm fluorescence, primary screen (AID 1094); conditions: small-molecule microarray, higher = more signal;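 also: score merges spot fluorescence near 667 nm with spot signal-to-noise ratio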
# [18] = tested on: Noggin (protein binding on small-molecule microarray); assay: small molecules binding Noggin protein – biochemical, 635/667 nm fluorescence, primary screen (AID 1095); conditions: 635 nm fluorescence, higher = more signal;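 also: score merges 667 nm feature fluorescence with signal to noise over triplicate slides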
# [19] = target: Neurogenic locus notch homolog protein 3 (Homo sapiens) (UniProt Q9UM47); assay: small molecules binding NOTCH3 protein – biochemical, 635/667 nm fluorescence, primary screen (AID 1096); conditions: small-molecule microarray, 635 nm fluorescence, higher = more signal
# [20] = probe aEGFR binding to arrayed compounds – biochemical, biotinylated probe, 635/667 nm fluorescence, primary screen (AID 1097); conditions: small-molecule microarray, higher = more signal;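 also: probe is a biotinylated anti-EGFR antibody binding compounds printed on slides; score combines fluorescence near 667 nm and signal to noise of each spot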
SMILES,composite z-score [1],composite z-score [2],composite z-score [3],composite z-score [4],composite z-score [5],composite z-score [6],composite z-score [7],z-score [8],composite z-score [9],composite z-score [10],composite z-score [11],z-score [12],z-score [13],z-score [14],composite z-score [15],z-score [16],composite z-score [17],composite z-score [18],composite z-score [19],composite z-score [20]
O=C1O[C@H](c2ccccc2)[C@H](c2ccccc2)N2[C@H]1[C@@H](C(=O)Nc1nc3ccccc3s1)[C@]1(C(=O)Nc3ccc(C#CC4(O)CCCCCC4)cc31)[C@H]2c1ccc(O)cc1,-0.299,-0.0427,-0.0407,0.443,1.34,1.8,1.14,0.36 (inactive),0.668,0.0623,1.54,-0.0416 (inactive),-0.265 (inactive),0.439 (inactive),3.08,-0.616 (inactive),0.11,1.59,1.09,-0.0214
COc1ccc([Si](C)(C)[C@H]2[C@H](CCO)O[C@@]3(C(=O)N(Cc4ccc(N5CCCCC5=O)cc4)c4ccccc43)[C@@H]2C)cc1,0.0352,0.959,-0.0747,-0.0971,0.308,1.46,1.05,-4.59 (inactive),0.172,-0.0994,1.54,-0.025 (inactive),-0.717 (inactive),2.28 (inactive),1.88,1.9 (inactive),-0.116,0.993,1.07,-0.0288
CO[C@H]1COC(=O)CC=C[C@H](C)COC(=O)[C@@H](OCc2ccccc2)C=C[C@@H]1C,-0.938,2.14,-0.317,-1.11,-1.49,0.311,0.958,0.236 (inactive),-0.0875,-0.12,1.52,0.0706 (inactive),-1.39 (inactive),-0.993 (inactive),0.059,0.0129 (inactive),-0.368,2.03,-0.532,-0.322
CCCC=C(CCC)[C@@H](NS(=O)(=O)c1ccc(-c2ccccc2)cc1)c1ccc(C(=O)OC)cc1,0.184,-0.337,-0.0363,-0.198,0.268,-0.33,-0.656,1.55 (inactive),-0.212,-0.0994,0.266,0.282 (inactive),-1.51 (inactive),0.284 (inactive),1.76,-1.9 (inactive),-0.119,-0.666,-0.616,-0.059
COc1ccc(CCN2C(=O)[C@@]3(c4ccc([N+](=O)[O-])cc4)CC(=O)N(CC45CC6CC(CC(C6)C4)C5)[C@@H]3c3ccc(CO)cc32)cc1,0.188,-0.063,0.0201,0.142,-0.18,0.978,0.956,-0.241 (inactive),-0.0561,-0.0296,1.55,0.0722 (inactive),-0.3 (inactive),-1.6 (inactive),2.09,-0.463 (inactive),0.141,-0.223,0.294,-0.109
